# Hits are enriched below; roughly 10% of the tested compounds scored in any of these assays.
# ALDH1A1 inh: inhibitors of human aldehyde dehydrogenase 1A1; Purified ALDH1A1, NADH fluorescence, propionaldehyde substrate; Potency, µM (top dose mostly 75.3 µM), for the others: at the highest dose activity, negative = inhibition, hits mostly inhibitors; 7.3% of 220,000 active; active = well fitted inhibition curve with a large enough effect, not every such curve was filed as active; inconclusive = small, poorly fitted or top-dose-only effect, or another doubt; inactive = no such curve, though single readings can be large or run the other way;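 note: potency is the fitted concentration of half-maximal effect; plate controls were no enzyme wells and a reference inhibitor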
# ALOX12 inhib: blocks human 12-lipoxygenase activity; purified 12-hLO, xylenol orange hydroperoxide absorbance; Potency, µM (highest dose often 57.1 µM), for inactives: top-dose activity change, negative = inhibition, usual class: inhibitors; P18054; 0.12% of 150,000 active; note: potency is the fitted concentration of half-maximal effect; nearly all actives have a fitted effect of over 55% in size
#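 Hydroperoxide output read as Fe(III)-xylenol orange absorbance, 573-to-405 nm ratio, after 30 min reaction with 40 uM arachidonic acid. Enzyme: 150 nM purified human 12hLO, 15 min compound preincubation; 25 mM Hepes pH 7.0, room temperature.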
# GLA inh pH 4.5: alpha-galactosidase A (human) inhibition, pH 4.5; P06280; purified enzyme, 4-MU-alpha-Gal fluorescence, pH 4.5; activity change, negative = inhibition, % at 105 µM; 230,000 tested, under 10 active;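 note: 0% = full activity with enzyme and -100% = basal without enzyme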
# Target sequence (P06280 whole entry, looked up): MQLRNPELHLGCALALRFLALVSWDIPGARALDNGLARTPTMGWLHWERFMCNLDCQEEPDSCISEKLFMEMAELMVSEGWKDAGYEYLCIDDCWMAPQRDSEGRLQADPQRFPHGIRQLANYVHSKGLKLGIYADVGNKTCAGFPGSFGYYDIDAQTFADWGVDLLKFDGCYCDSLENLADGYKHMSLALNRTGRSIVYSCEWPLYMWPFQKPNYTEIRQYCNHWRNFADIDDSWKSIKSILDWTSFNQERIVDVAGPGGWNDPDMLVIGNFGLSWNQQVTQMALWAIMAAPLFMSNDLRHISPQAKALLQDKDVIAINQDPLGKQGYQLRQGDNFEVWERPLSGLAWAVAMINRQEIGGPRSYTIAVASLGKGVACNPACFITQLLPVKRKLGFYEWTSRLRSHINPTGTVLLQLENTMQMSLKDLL
# PNC inhibitor: perinucleolar compartment assembly inhibition; AID 2417; PC3M PTB-GFP, PNC prevalence imaging, 16 h; active compounds read low; activity change (PNC), negative = inhibition, % at 10 µM; 3.1% of 140,000 active;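 active = readout at or below -70, meaning at least 70% loss of cells showing the perinucleolar compartment, a nuclear body marking cancer cells; inconclusive = readout between -30 and a set limit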;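 note: plate controls were DMSO wells for no effect and camptothecin positive control wells for full effect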
#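 Compounds are pinned in duplicate onto adhered PC3M cells stably expressing GFP-tagged PTB and incubated 16 h at 37 C. Cells are then fixed, nuclei stained with Hoechst, and PNC-positive cells counted.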
# HPGD inh: HPGD (human) dehydrogenase inhibition; P15428; purified HPGD, NADH fluorescence kinetic, PGE2 substrate; Potency, µM, without a hit: at the top dose activity change, negative = inhibition, most hits filed as inhibitors; 4.3% of 150,000 active; AID 894; active = well fitted inhibition curve with a large enough effect, not every such curve was filed as active; inconclusive = small, poorly fitted or top-dose-only effect, or another doubt; inactive = no such curve, though single readings can be large or run the other way; note: potency is the fitted concentration of half-maximal effect
# Target sequence (P15428 whole entry, looked up): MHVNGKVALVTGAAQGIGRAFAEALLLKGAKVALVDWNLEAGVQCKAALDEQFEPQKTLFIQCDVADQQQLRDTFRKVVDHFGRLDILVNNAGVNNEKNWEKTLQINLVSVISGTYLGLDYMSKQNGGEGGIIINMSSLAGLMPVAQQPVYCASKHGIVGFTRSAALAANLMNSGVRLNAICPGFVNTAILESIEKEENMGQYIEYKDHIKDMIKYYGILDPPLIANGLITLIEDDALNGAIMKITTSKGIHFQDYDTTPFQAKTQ
#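 20 nM HPGD preincubated 15 min at room temperature with compound in 50 mM Tris-HCl pH 8, 0.01% Tween 20. Started with 1 mM NAD+ and 30 uM prostaglandin E2; NADH fluorescence (360/450 nm) read 5 times over 30-s intervals, last minus first.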
# GLA spleen mod: inhibits or activates alpha-galactosidase in human spleen homogenate; human spleen homogenate, 4MU-alpha-Gal fluorescence, 40 min; Potency, µM (doses to about 80 µM), for inactives: at the top dose activity change, negative = inhibition, usual class: inhibitors; 0.008% of 240,000 active; AID 2107; P06280;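 note: potency is the fitted concentration of half-maximal effect; 0% = enzyme with vehicle and -100% = no enzyme basal signal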
#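 Spleen homogenate 1 ug + cpd (titration) + 4-MU-alpha-D-galactopyranoside 1 mM; 37C 40 min; 50 mM citrate/phosphate pH 5.0, 0.01% Tween-20; stop pH 10; fluorescence 365/440; AC50 via Hill.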
# An asterisk follows results filed as active; ? = inconclusive; nt = no result given; [ ] = another dose, or the depositor's remark. Unless noted, calls come from the whole dose curve; as a rule, active = well fitted curve in the direction sought with a large enough effect; inconclusive = small, poorly fitted or top-dose-only effect, or another doubt; inactive = no such curve, though single readings can be large; an effect the other way counts as inactive or inconclusive. Unless noted, % is set by controls: 0 for no effect and ±100 for the full control effect.
SMILES,ALDH1A1 inh,ALOX12 inhib,GLA inh pH 4.5,PNC inhibitor,HPGD inh,GLA spleen mod
CCCC(=O)Nc1ccc(Cl)c(NC(=O)c2cccnc2)c1,7%,0%,4,?,-4%,0%
CC(C)(C)C1=Nn2c(nnc2-c2n[nH]c3c2CCC3)SC1,?,5%,-1,?,16µM*,8%
O=C(NNC(=S)NC1CCCCC1)c1sc2ccccc2c1Cl,22µM*,0%,5,22,-29%,-6%
COc1cc(OC)cc(C(=O)NC2CCN(Cc3nnnn3Cc3cccs3)CC2)c1,13µM*,5%,3,-23,0%,0%
CCN(CC)c1ccc(NC(=O)CN2CCN(c3ccc(F)cc3)CC2)cc1,-7%,?,-7,?,-11%,-16%
O=C(O)c1cn(-c2ccc(N3CCCC3)c(F)c2)c2c(F)c(F)c(F)cc2c1=O,16µM*,nt,1,nt,nt,-1%
O=C(CNc1cc(S(=O)(=O)N2CCCC2)ccc1OCC(F)(F)F)Nc1ccc(SC(F)F)cc1,-1%,5%,3,-14,-33%,5%
CCOCCN1CCN(C(=O)CN2CCCC2=O)CC1,-4%,-3%,-3,-27,-15%,-6%
COc1cccc(/C=C2\SC(=S)N(CC3CCCO3)C2=O)c1 (stereo not drawn),3.2µM*,-1%,-3,-19,-20%,-1%
O=C(NC(=S)Nn1cnnc1)c1cccc(Br)c1,7.9µM*,-8%,11,-27,22µM*,-7%
COc1cc(Nc2ccc(C(=O)O)cc2[N+](=O)[O-])cc(OC)c1,9%,-8%,-5,-11,20µM*,-1%
O=C(Cn1c(Cc2ccccc2)nc2ccccc21)NCc1ccc2c(c1)OCO2,16µM*,-1%,5,-25,-4%,-9%
CCOC(=O)C(Cc1ccc(Cl)cc1Cl)c1ccno1 (stereo not drawn),-3%,nt,-9,nt,nt,2%
C[N@@+]1(Cc2ccc(Cl)c(Cl)c2)CCC[C@@H]1c1ccc[n+](Cc2ccc(Cl)c(Cl)c2)c1,11%[13.5 µM],-3%[11.4 µM],nt,nt,-7%,nt
CC(=O)Nc1c(C(=O)N2CCCCCC2)cnn1-c1ccccc1Cl,3%,-2%,3,121,14µM*,1%
CCOc1cc(C(=O)NCCN2C(=O)S/C(=C\c3cccnc3)C2=O)cc(OCC)c1OCC,12%,4%,-7,8,-8%,3%
O=C(OCC#CCSc1nc2ccccc2o1)c1ccco1,1%,-4%,-12,-83*,-6%,12%
COc1ccc(C2CC(=O)C(CS(=O)(=O)c3ccccc3)C(=O)C2)cc1 (stereo not drawn),7.9µM*,nt,-4,nt,nt,1%
c1ccc(-c2ccc(N3CCCC4(CCNCC4)C3)cc2)cc1,?,2%,nt,nt,?,-3%
COc1ccccc1CN1CCCC2(CCN(C(=O)c3cccc(F)c3)CC2)C1,8%,4%,nt,nt,-4%,2%
COc1ccc(C(=O)N2CCCC(CCC(=O)NCc3ccc(F)c(F)c3)C2)cc1F (stereo not drawn),-6%,nt,4,nt,nt,2%
O=C1CSC(=Nc2cc(Cl)ccc2Cl)N1,1%,-1%,-10,-17,10µM*,0%
c1ccc(CNc2nnnn2-c2ccccc2)cc1,40µM*,4%,-10,-2,-16%,5%
Cc1cccc(NC(=S)NNC(=O)c2csc(C(C)C)c2)c1,13µM*,?,7,?,-12%,-4%
CCOC(=O)CSc1nnc(CNC(=O)c2cccs2)n1-c1cccc(C)c1,17%,2%,-6,13,-4%,9%
SMILES,ALDH1A1 inh,ALOX12 inhib,GLA inh pH 4.5,PNC inhibitor,HPGD inh,GLA spleen mod
COc1cccc(NC(=S)NNC(=O)c2ccccc2OC(F)F)c1,25µM*,-13%,-7,20,?,4%
COC(=O)[C@@]1(Cc2ccccc2)[C@H]2c3cc(C(=O)N4CCCC4)n(Cc4ccccc4)c3C[C@H]2CN1C(=O)c1ccccc1,-9%,-8%,-10,nt,-13%,-7%
O=C1[C@@H]2CSCN2C(=O)CN1Cc1ccc(F)cc1,nt,nt,5,nt,nt,-9%
O=C(CCl)N1N=C(c2cccs2)CC1c1ccco1 (stereo not drawn),0.45µM*,nt,2,nt,nt,0%
CN(CC(CC(=O)Nc1nncs1)c1ccccc1)S(=O)(=O)c1ccccc1 (stereo not drawn),8.9µM*,-4%,0,-20,-4%,2%
COC(=O)[C@@]1(Cc2ccc(F)cc2)[C@@H]2C(=CC(=O)[C@H]2CC(=O)C(=O)N(C)C)CN1C(=O)c1ccccc1,-5%,-2%,-25,nt,-2%,0%
Cn1c(=O)oc2cc(S(=O)(=O)N3CCCC(C(=O)N4CC=C(c5ccccc5)CC4)C3)ccc21 (stereo not drawn),?,0%,0,?,14µM*,8%
CC(=O)c1ccc(OCCOc2ccc(Cl)c3cccnc23)cc1,5%,nt,4,nt,nt,0%
C#CCOC(=O)CCC(=O)NCCc1ccccc1,10µM*,0%,-2,7,-16%,-10%
COc1ccc(-n2c(C)cc(-c3csc(N)n3)c2C)cc1,25µM*,-6%,-5,23,-12%,-2%
Cc1ccc(/C=C2\SC(=S)N(c3cccnc3)C2=O)o1,nt,nt,-2,nt,nt,19%
C/C(=N\N=C1\NC(=O)CC(C(=O)O)S1)c1cccs1 (stereo not drawn),-6%,3%,-1,-106*,-21%,5%
C=CCn1c(COc2ccc(F)cc2)nnc1SCC(=O)c1c[nH]c2c(CC)cccc12,15%,-2%,1,-26,-9%,-8%
O=C(N/N=C/c1c(O)n(Cc2ccccc2)c(=O)c2ccccc12)c1cccnc1,10µM*,nt,-12,nt,nt,-1%
O=C(O)CSc1nnnn1-c1ccccc1,3%,3%,6,?,-7%,4%
CN(C)c1ccc(/C=N/NC(=O)CN(c2cccc(Cl)c2)S(C)(=O)=O)cc1Br,2%,-2%,-9,24,-21%,3%
CCOC(=O)CN1C(=O)C(O)(c2c(C)[nH]c3ccccc23)c2ccccc21 (stereo not drawn),0.28µM*,-5%,-4,-15,-7%,-11%

# Compound activity from PubChem.
